High-throughput results deposited in PubChem by National Center for Advancing Translational Sciences (NCATS).
Only some compounds are listed: those with a hit (about 6.5% of all), similar ones and a draw of the others.
HCMV inh: qHTS Assay for inhibitors of the human cytomegalovirus (HCMV); HFF cells, HCMV-luciferase reporter, 72 h; active compounds read low; activity change, negative = inhibition, % at 57.5 µM; 4.5% of 410,000 active; AID 1259415, 2018; in the data active = activity change below about -60%; inconclusive = no clear call, values can overlap the other calls; inactive = above about -39%
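HFF cells seeded 16 h at 37C, treated with compounds, infected with luciferase-reporter HCMV at MOI 1 PFU/cell; luciferase read at 72 h post infection, normalized to buffer-only and Salinomycin controls.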
VACV mCherry inh: qHTS for Stage-Specific Inhibitors of Vaccinia Orthopoxvirus: mCherry Reporter Primary qHTS; 0.63% of 310,000 active; Vaccinia virus mCherry reporter infection, fluorescence; Potency, µM (top dose mostly 36.5 µM), actives largely listed as inhibitors; calls by dose curve; tested in A549 cells; also: nearly all actives have a fitted effect of over 35% in size
VACV Venus inh: qHTS for Stage-Specific Inhibitors of Vaccinia Orthopoxvirus: Venus Reporter Primary qHTS | AID 720580, 2013 | Potency, µM (titrated, usually from 36.5 µM), usual class: inhibitors | Vaccinia virus Venus reporter expression, fluorescence | 0.46% of 330,000 active; calls by dose curve; tested in A549 cells; also: nearly all actives have a fitted effect of over 30% in size
MARV entry inh: qHTS for inhibitors of binding or entry into cells for Marburg Virus. Marburg virus pseudotyped entry inhibition, cell reporter. Potency, µM (highest dose often 37.8 µM), most hits filed as inhibitors. 1.8% of 300,000 active; calls by dose curve; tested in HEK293 cells
FMDV inh: High Throughput Screening for Foot and Mouth Disease Virus Antivirals. Potency, µM (doses to about 57.9 µM), usual class: inhibitors. 1.2% of 410,000 active. AID 1159524, 2015. FMDV antiviral cell-based qHTS; calls by dose curve; tested in HEK293T cells; also: read-out not given here; nearly all actives have a fitted effect of over 45% in size
LASV entry inh: qHTS for Inhibitors of binding or entry into cells for Lassa Virus | Lassa virus pseudotype entry inhibition, cell reporter | Potency, µM (top dose mostly 37.9 µM), hits mostly inhibitors | 1.2% of 300,000 active | AID 540256, 2011; calls by dose curve; tested in HEK293 cells; also: nearly all actives have a fitted effect of over 50% in size
Hits are given with their value; n = inactive; u = inconclusive; x = not tested or not shown; + = active, no number; [ ] = remark or other dose.

SMILES | HCMV inh | VACV mCherry inh | VACV Venus inh | MARV entry inh | FMDV inh | LASV entry inh
CCOc1ccccc1CNS(=O)(=O)c1cc(-c2onc(C)c2C)ccc1OC | + | n | n | x | n | n
Cc1ccsc1C(=O)C1CCCN(Cc2cn(C)nc2C)C1 (stereo unspecified) | n | n | n | n | n | n
CCc1ccc(C(=O)OCC(=O)NCCNC(=O)COC(=O)c2ccc(CC)cc2)cc1 | n | n | n | n | n | n
O=C1[C@H](Cc2ccccc2)NCCCC[C@H](c2ccco2)N1Cc1ccccc1 | n | n | u | x | n | x
CC(C)Oc1ccc(CNC(=O)Nc2ccc3c(c2)N(C)C(=O)c2ccccc2S3)cc1 | -76.3 | u | u | u | u | n
CC(NC(c1ccccc1)c1ccccc1)C(=O)N1CCCc2ccccc21 (stereo unspecified) | n | n | u | n | u | u
CCCCCCC(C)(C)c1ccc([C@@H]2C[C@H](O)CC[C@H]2CCCO)c(O)c1 | n | u | u | 13µM | u | u
CCN(CC)c1ccc(/C=C(\C#N)C(N)=O)cc1 | n | n | u | u | n | u
Cn1c(-c2ccccc2)cc2ccccc21 | n | n | n | n | n | n
Cc1cc(C(=O)OCC(=O)N2CCC(C)CC2)c2ccccc2n1 | n | x | x | x | n | x
C#CCOCCOCCOCCNc1nc(N2CCN(C(=O)CCCCCCCCCCNC(=O)[C@H](CCC(=O)O)n3cc(CCCCCN)nn3)CC2)nc(N2CCN(C(=O)CCCCCCCCCCNC(=O)[C@@H]([C@H](C)O)n3cc(C)nn3)CC2)n1 | x | n | n | x | n | x
CCOc1ccc(-c2cc(CCCC(=O)Nc3cccc(OC)c3)no2)cc1 | u | n | u | u | u | 0.82µM
O=C(NCCCN1CCOCC1)C(=O)N/N=C/c1ccccc1O | n | n | n | n | n | n
COc1ccccc1C(=O)Nc1ccc2c(c1)CCCN2C(=O)c1cccs1 | -60 | n | n | u | n | u
COc1ccc(/C=N/Nc2cc(C)nc3ccc(Br)cc23)cc1 | -98.1 | u | n | 4.47µM | n | u
C[C@H](CO)N1C[C@H](C)[C@@H](CN(C)S(=O)(=O)c2ccc(F)cc2)Oc2ccc(NS(=O)(=O)c3ccc(F)cc3)cc2C1=O | u | n | n | x | n | x
CNCCC=C1c2ccccc2C=Cc2ccccc21 | n | n | n | x | n | x
FC(F)(F)COc1nc(N2CCOCC2)nc(N(c2ccccc2)c2ccccc2)n1 | -86.3 | u | u | 13µM | u | u
COc1ccc(NC(=O)CCN2C(=O)C3C4C=CC(C4)C3C2=O)cc1 (stereo unspecified) | n | n | n | u | n | n
CCCNC(=O)c1ccc2nc(CCc3ccccc3)oc2c1 | n | n | n | x | n | n
CC(C)(C)c1ccc(C(=O)Nc2cccc3c(=O)[nH][nH]c(=O)c23)cc1 | -69 | n | n | u | 4.5µM | 7.1µM
CN(C)CCN(Cc1ccc(Cl)cc1)c1ccccn1 | -61.5 | n | n | u | n | u
CCN(CC)C(=O)C1=C(C)N(Cc2ccc(F)cc2)C(=O)C(CC(=O)NCCCN(C)C)C1 (stereo unspecified) | n | n | n | x | n | x
CCCCCc1ccc(OCCCC[n+]2ccc(C)cc2)c(CCCCC)c1 | -100.2 | u | u | u | u | 4.47µM
C=CCOc1ccc(CN(C)c2ccc(S(=O)(=O)N3CCN(C)CC3)cc2[N+](=O)[O-])cc1 | n | u | n | u | u | u
SMILES | HCMV inh | VACV mCherry inh | VACV Venus inh | MARV entry inh | FMDV inh | LASV entry inh
CCc1ccc(C(O)c2ncc(-c3ccccc3Cl)[nH]2)cc1 (stereo unspecified) | -96 | n | n | x | n | x
COc1ccc(-c2cnc3c(NC=O)cc(-c4cccc(NS(C)(=O)=O)c4)cn23)cc1OC | n | 6.31µM | 8.91µM | x | n | x
O=C(NC1CCCc2c1cnn2-c1ccc(F)cc1F)c1ccccn1 (stereo unspecified) | n | n | n | u | n | n
Cc1ccc(N2CC(O)CSC2=Nc2ccccc2)cc1 (stereo unspecified) | n | u | u | x | n | x
O=C(Nc1ccc2c(c1)OCCO2)C1CCCN(S(=O)(=O)c2cccc3nsnc23)C1 (stereo unspecified) | -77 | n | n | n | x | n
CC(=O)Nc1ccc(Nc2nc(-c3cc4ccccc4oc3=O)cs2)cc1 | n | n | u | n | n | n
Cc1ccc(-c2ccc(/C=C3\SC(N4CCOCC4)=NC3=O)o2)cc1 | n | u | u | u | n | u
Cc1cccc(C)c1NC(=O)CN(C)C(=O)c1ccc(-c2cccc(C(F)(F)F)c2)o1 | n | n | n | u | n | 5.6µM
CC(=O)C1=C(C)N(Cc2ccccc2)C(=O)N[C@H]1CCc1ccccc1 | -93 | n | n | u | u | 12µM
COc1cccc(-c2nc3c(c(SCC(=O)Nc4cccc(C)c4C)n2)Cc2c(CO)cnc(C)c2O3)c1 | n | n | n | x | n | u
CN(C(=O)C(C)(C)C)c1ccc(OCC(=O)N2CCc3ccccc3C2)cc1 | -82 | n | n | n | u | u
CCCCn1c(N)c(N(CCC(C)C)C(=O)COC(=O)c2ccc([N+](=O)[O-])s2)c(=O)[nH]c1=O | -95 | n | u | n | n | n
COc1cc2nc(N3CCCN(C)CC3)nc(Nc3ccncc3)c2cc1OC | x | n | u | x | x | x
CC(C)N(C(=O)N1CCN(c2ccnc3cc(Cl)ccc23)CC1)C(C)C | -89.8 | n | n | u | u | 11.2µM
COc1cccc(NC(=O)Nc2nc(SC(C)(C)C)ns2)c1 | -95 | x | x | x | n | x
Cc1cc(C)nc(/N=C(\N)Nc2ccc(C(C)C)cc2)n1 | -63 | n[7.34 µM] | n[7.34 µM] | 10µM | 14µM | u
COc1ccc(C)cc1S(=O)(=O)N1CCN(C(=O)c2ncoc2-c2ccc(C)cc2)CC1 | -70 | n | n | n | n | u
CC(=O)OCC1OC(OC2C[C@]3(C)C(CC(O)C4C([C@](C)(CCC=C(C)C)OC5OC(CO)C(O)C(O)C5O)CC[C@]43C)[C@@]3(C)CCC(O)C(C)(C)C23)C(O[C@@H]2OC(C)C(O)C(O)C2O)C(O)C1O (stereo partly specified) | x | n | n | x | n | x
O=C(NC(=S)Nc1ccc(Oc2ccc(Cl)cc2)cc1)c1ccccc1 | -87 | n | n | n | n | n
CCOc1ccc(-c2nnc(-c3ccccc3)n2-c2ccccc2)cc1 | n | x | x | n | n | n
O=C(NCCCc1nc2ccccc2n1Cc1ccc(Cl)cc1)c1ccco1 | n | n | n | n | u | n
Cc1ccc(N2C(=O)c3ccccc3C2O)nc1 (stereo unspecified) | x | x | x | 2.1µM | x | 3.7µM
COc1ccc(-c2cc(C(=O)NCCc3ccc(OC)c(OC)c3)c3c(-c4ccc(F)cc4)[nH]nc3n2)cc1 | n | n | n | x | n | u
CC[C@@H]1Cc2[nH][nH]c(=O)c2[C@H](CC(C)C)O1 | n | n | n | x | n | x
O=[N+]([O-])c1ccc(Oc2ccc(S(=O)(=O)N3CCOCC3)cc2)cc1 | u | u | n | u | n | u
CC(=O)Oc1ccccc1C(=O)NC(C)CCc1ccccc1 (stereo unspecified) | n | n | n | n | 25.1µM | n
Cn1c(-c2cccnc2)cc2cnc(Nc3ccc4c(c3)OCO4)cc21 | n | x | x | x | x | x
